Source: PubChem BioAssay AID624488 (Broad Institute, 2012)
Results with a measured potency or affinity are listed apart. Activity calls are given as the source filed them.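 The calls were made as follows: active = compounds that lower cell ATP signal, with a fitted half-maximal concentration within a set limit; inconclusive = flat curve with moderate signal loss, or poor fit; inactive = the rest.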

test: viability loss in MITF-independent A375 cells – cell-based, CellTiter-Glo luminescence, dry powder, set 6, counter-screen for MITF inhibitor project, dose response (AID 624488); settings: CellTiter-Glo ATP luminescence, 24 h; series mostly up to 35 µM; activity change, negative = cytotoxicity: at the top concentration

Row | Compound | activity change, negative = cytotoxicity
1 | CNC1=CC(=O)c2ccccc2C1=O | -11.1% (inactive)
2 | NC1=C(NS(=O)(=O)c2ccc(Br)s2)C(=O)c2ccccc2C1=O | 2.01% (inactive)
3 | O=C1C=C(NS(=O)(=O)c2cccs2)C(=O)c2ccccc21 | -6.47% (inactive)
4 | O=C1C=C(NS(=O)(=O)c2ccc(Br)cc2)C(=O)c2ccccc21 | -4.1% (inactive)
5 | NC1=C(NS(=O)(=O)c2ccc(Br)cc2)C(=O)c2ccccc2C1=O | 0.71% (inactive)
6 | O=C1C(NS(=O)(=O)c2ccccc2)=C(c2ccccc2)C(=O)c2ccccc21 | -12.8% (inactive)
7 | NC1=C(NS(=O)(=O)c2cccs2)C(=O)c2ccccc2C1=O | -7.64% (inactive)
8 | O=C1C=C(NS(=O)(=O)c2ccccc2)C(=O)c2ccccc21 | -10.2% (inactive)
